Shiga toxin inh: blocks Shiga toxin action in Vero cells | actives 9.2% (n = 290,000) | inhibition, % at 38.7 µM | Vero cells, Shiga toxin protein synthesis inhibition reporter; in the data active = inhibition mostly above about 28%, no sharp cut-off; inactive = mostly below about 43%; note: 0% is about no effect
NS1 function inh: influenza NS1 inhibition; Potency, µM (top dose mostly 46.1 µM), for the others: at the top dose activity, positive = more growth; AID 2326; actives 0.4% (n = 270,000); calls by dose curve; note: potency is the fitted concentration of half-maximal effect; actives are rising curves; nearly all actives have a fitted effect of over 50% in size
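Recovery from NS1-induced slow growth read by OD600 in budding yeast switched to galactose assay medium (pH 6.0, -URA) at 1:100 dilution. Compound 23 nl per well; the matching strain lacking NS1 serves as control.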
CHX counter: affects cycloheximide protein synthesis inhibition readout, counter-screen | cell reporter, cycloheximide protein synthesis inhibition counterscreen | max response, % | actives 12% (n = 300,000) | AID 2314; in the data active = max response mostly above about 13%, no sharp cut-off; inactive = mostly below about 14%; note: read at 38.3 µM for the half of the compounds with a filed dose; 0% is about no effect
Pf growth 48h: P. falciparum growth inhibition at 48 hours (one generation); P. falciparum luciferase growth in erythrocytes, 48 h; Potency, µM (doses to about 28.7 µM), for inactives: top-dose activity change, negative = inhibition, most hits filed as inhibitors; actives 5.9% (n = 310,000); AID 504832; note: potency is the fitted concentration of half-maximal effect; % is set by controls: 0 for no effect and ±100 for the full control effect
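Luciferase-expressing P. falciparum in infected erythrocytes (2% hematocrit, 0.1% parasitemia final) in RPMI 1640/0.5% Albumax were exposed to compound for 48 hours at 37 C, 5% CO2; growth read as luminescence.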
SARS PLpro yeast: blocks SARS-CoV papain-like protease in a yeast assay. S. cerevisiae expressing SARS-CoV PLpro, growth rescue. Potency, µM (titrated, usually from 32.9 µM), for the others: at the highest dose activity, positive = growth rescue, usual class: activators. actives 0.19% (n = 330,000). AID 485353; calls by dose curve; note: potency is the fitted concentration of half-maximal effect; 0% is about no effect; nearly all actives have a fitted effect of over 55% in size
Pf growth 96h: P. falciparum growth inhibition at 96 hours; P. falciparum luciferase reporter growth, 96 h; Potency, µM (doses to about 28.7 µM), for inactives: top-dose activity change, negative = inhibition, hits mostly inhibitors; actives 6.9% (n = 320,000); AID 504834; note: potency is the fitted concentration of half-maximal effect; % is set by controls: 0 for no effect and ±100 for the full control effect
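Two parasite generations (96 h, 37 C, 5% CO2) of compound exposure in infected erythrocytes (0.05% parasitemia, 2% hematocrit). Luciferase-reporter P. falciparum; decreased luminescence indicates inhibited growth, aimed at apicoplast-acting delayed death.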
* marks the source's active call; other numbers are inactive results; i = inactive; ? = inconclusive; / = not tested or not shown. Compounds with a hit are over-represented: about 21% of the library has one in this group of screens. Unless noted, calls come from the whole dose curve; as a rule, active = well fitted inhibition curve with a large enough effect; inconclusive = small, poorly fitted or top-dose-only effect, or another doubt; inactive = no such curve, though single readings can be large or run the other way.

SMILES	Shiga toxin inh	NS1 function inh	CHX counter	Pf growth 48h	SARS PLpro yeast	Pf growth 96h
O=C(COC(=O)/C=C/c1ccc(OC(F)F)cc1)NCc1cccs1	10	-2%	11	11%	?	-47%
O=C(Nc1cccc(S(=O)(=O)NC2=NCCC2)c1)c1ccc(=O)[nH]c1	/	/	/	1%	-9%	-18%
CC1CCN(c2ccc(NC(=O)c3ccc(Br)o3)cc2)CC1	65*	2%	28*	-7%	3%	?
C=CCSc1nc2sc3c(c2c(=O)n1-c1ccc(C)cc1)CCN(C)C3	-3	0%	3	3.7µM*	0%	1.5µM*
COC(=O)c1cc(-c2ccc(OC)c(OC)c2)c2c(=O)[nH]c(=O)n(C)c2n1	-7	14%	5	-8%	0%	61%
CC(=O)c1c(C)[nH]c(C(=O)COC(=O)c2cc(C)oc2C)c1C	/	/	/	-9%	-8%	-9%
Cc1ccc(OCc2ccc(C(=O)Nc3nc4ccccc4n3Cc3ccccc3)o2)c([N+](=O)[O-])c1	-7	8%	-4	?	10%	/
CCN(CCCNC(=O)CNC(=O)c1nn(-c2ccc(OC)cc2OC)c(=O)c2ccccc12)c1cccc(C)c1	23	14%	-3	?	-2%	10%
N#Cc1nc(-c2ccccc2Cl)oc1N1CCOCC1	18	2%	17*	-16%	-6%	/
CC(=O)OCCC(NS(=O)(=O)OCC(Cl)(Cl)Cl)c1ccccc1 (stereo not drawn)	-5	-6%	-1	47%	2%	87%
O=c1c2c3c(sc2ncn1-n1cccc1)CCCCC3	56*	4%	36*	?	-14%	?
N#CC1=C(Nc2ccccc2)SC=C(c2ccccc2)N=C1N1CCOCC1	14	6%	9	/	10%	?
COc1ccc(-c2noc(CN(C)Cc3ccc(C)o3)n2)cc1	35*	0%	11*	17%	?	3%
COc1ccc(C(=O)/C=C/c2ccc(OC(=O)c3cc(OC)c(OC)c(OC)c3)cc2)cc1	-5	20%	1	2.9µM*	1%	4.7µM*
CCOc1cc(C2C(C#N)=C(N)OC(C)=C2C(C)=O)cc(Br)c1O (stereo not drawn)	-8	-9%	-4	-4%	0%	?
CC(C)CC(=O)Nc1nnc(SCC(=O)NCC2CCCO2)s1 (stereo not drawn)	13	-7%	-2	7%	2%	?
CC(C)CC1=NN(C(=O)c2ccncc2)C(O)(C(F)(F)F)C1 (stereo not drawn)	8	15%	1	24%	-10%	15%
COc1cccc(OCCNC(=O)c2cccc(OC)c2)c1	1	-7%	7	20%	4%	-29%
CCN1CCN(Cc2ccc(NC(=O)c3ccc(C)c(NC(=O)c4cccc(-c5cn[nH]c(=O)c5)c4)c3)cc2C(F)(F)F)CC1	-1	-8%	-1	1.7µM*	-6%	1.5µM*
O=C(O)c1ccc(S(=O)(=O)c2ccc(Sc3ccc(C(=O)O)c(C(=O)O)c3)cc2)cc1	-1	3%	-5	-7%	0%	22%
COc1cc(/C=C2\C(=N)N3N=C(S(C)(=O)=O)SC3=NC2=O)ccc1OS(=O)(=O)c1ccccc1	11	13%	9	4%	-3%	?
O=C(c1ccc(COc2ccccc2)o1)N1CCN(S(=O)(=O)c2ccccc2Cl)CC1	/	/	/	13µM*	-16%	?
O=C(CSc1ccc([N+](=O)[O-])cn1)Nc1ccc2[nH]c(=O)[nH]c2c1	-15	-10%	-1	11%	1%	4.7µM*
COc1cc(C(=O)N2CCN(C)C(C)C2)ccc1OC1CCN(C(C)=O)CC1 (stereo not drawn)	33	12%	5	13%	0%	-17%
O=C(/C=C/c1cccs1)N1CCN(c2ccccc2)CC1	-11	-6%	0	-8%	0%	?
SMILES	Shiga toxin inh	NS1 function inh	CHX counter	Pf growth 48h	SARS PLpro yeast	Pf growth 96h
CC1CCN(C(=O)c2ccc(COc3ccccc3Cl)o2)CC1	27	-104%	19	?	-14%	10µM*
C=CCN1C=C2C(=O)C(C)(OC(=O)CCC(=O)OC)C(=O)C=C2C=C1C1CC1 (stereo not drawn)	-5	3%	0	7.4µM*	-1%	2.6µM*
CC(=O)N1CCC(=NNc2nc3ccccc3[nH]2)CC1	35*	/	31*	?	-6%	?
Cc1cc(C2(c3ccc(O)c(C)c3)OC(=O)c3ccccc32)ccc1O	-18	-14%	-6	-28%	-2%	1%
COc1cccc(-n2c(SCC(N)=O)nnc2-c2c[nH]c3ccccc23)c1	-4	6%	-2	/	0%	12µM*
Cc1ccn2c(C(=O)CSc3ccccc3Cl)c(C)nc2c1	11	3%	-1	3.7µM*	-2%	?
COc1ccc(Nc2nnc(SCC3CCCCO3)s2)cc1 (stereo not drawn)	46	-6%	9	3.7µM*	-5%	13µM*
Cc1ccc(-n2c(C)cc(/C=C3/SC(=O)N(CC(=O)N4CCOCC4)C3=O)c2C)nc1	15	1%	6	-3%	1%	0%
CCN1CCN(C(CNS(=O)(=O)c2ccccc2)c2ccccc2)CC1 (stereo not drawn)	-8	-1%	-3	17%	-1%	2%
CC(=O)c1ccc(COC(=O)c2cc3ccccc3oc2=O)cc1	22	24%	25*	6%	0%	13µM*
COc1cccc(C(=O)Oc2ccc(/C=N/Nc3ccc(C(=O)O)cc3)cc2OC)c1	/	9%	33*	0%	0%	28%
Cc1cccc(C(=O)OCC(=O)c2ccc3c(c2)OCCO3)c1O	/	/	/	/	3%	/
N#C/C(=C/c1cn[nH]c1-c1ccc(Br)cc1)C(=O)O	-7	/	7	6%	9%	-22%
CC(=O)CSCc1ccccn1	/	0%	/	/	/	/
O=C(Nc1ccccc1)Nc1cc([N+](=O)[O-])ccc1F	29	-1%	6	21%	-13%	?
Cc1ccc(CNC(=O)c2cc(-c3ccccc3C)nn2CC2CC(c3cccnc3)=NO2)cc1 (stereo not drawn)	/	/	/	/	-8%	/
CC(=O)Nc1nc2cc([N+](=O)[O-])ccc2s1	/	/	/	32%	0%	3%
COc1cccc(NC(=O)CCNC(=O)c2ccccc2Cl)c1	8	/	15	0%	4%	0%
O=C1Nc2ccccc2C(O)(C(=O)NCc2ccco2)N1c1ccc(Cl)cc1 (stereo not drawn)	31	-31%	18*	-8%	-1%	/
C[C@@H](C(=O)Nc1nc2ccc(F)cc2s1)N1C(=O)C2CC=CCC2C1=O (stereo partly drawn)	57	6%	23*	?	-2%	11%
O=C(COc1ccc(Cl)cc1)NCc1nnc(SCC(=O)c2ccccc2)o1	-6	11%	-3	-6%	-5%	4.1µM*
O=C(COc1ccccc1)OC(C(=O)c1ccccc1)c1ccccc1 (stereo not drawn)	-6	2%	-2	-6%	-2%	?
Cc1nc2c(c(=O)n1CCC1=CCCCC1)c1nc3ccccc3nc1n2/N=C/c1ccccc1	25	-2%	5	/	18%	-6%
COc1cc(Cl)c(CNC[C@H]2O[C@@H](n3cnc4c(N)ncnc43)[C@H](O)[C@@H]2O)c(Cl)c1O	/	/	/	/	16%	/
Cc1ccc(NC2=C(C(=O)c3ccccc3)N(C)S(=O)(=O)c3ccccc32)cc1	-4	?	3	9.3µM*	-7%	12µM*
COc1cc(/C=N/NC(=O)c2ccccn2)ccc1OC(=O)c1ccc(Br)cc1	41	9%	25*	46%	-2%	14%

Screens from PubChem BioAssay.
